# TIM10 inh – growth inhibitors of TIM10 yeast strain. S. cerevisiae TIM10 strain growth, BacTiter-Glo luminescence, 24 h. actives 1.4% (n = 330,000). inhibition, % at 10 µM;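 active = inhibition of 40% or more at the single tested concentration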;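 note: wild-type TIM10 isogenic control strain grown at permissive 25 °C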
# NLRP3 yeast inh – blocks the NALP3 inflammasome reconstituted in yeast | inhibition, % at 10 µM | actives 0.39% (n = 330,000) | AID 2825 | Yeast reconstituted NLRP3/ASC/caspase-1, beta-gal luminescence, 24 h;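 active = inhibition of 50% or more; inactive = inhibition below 50%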;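 note: plate controls were induced DMSO wells for no effect and uninduced yeast grown without galactose for full effect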
# PfHsp90 yeast 2 – growth inhibition of yeast expressing Plasmodium Hsp90; S. cerevisiae expressing PfHsp90, BacTiter-Glo ATP, 48 h; yeast lacking PDR1 and PDR3 efflux regulators; inhibition, % at 9.4 µM; actives 0.32% (n = 310,000);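 active = every replicate shows inhibition above about 80%, whatever the replicate mean, limit read from the data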;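 note: 0% = DMSO neutral controls and 100% = 20 µM radicicol positive controls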
# tim10-1 inh – growth inhibitors of tim10-1 mutant yeast. inhibition, % at 20 µM. actives 2.2% (n = 330,000). S. cerevisiae tim10-1 ts strain growth, BacTiter-Glo, 24 h;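 active = inhibition of at least 40%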;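 note: mutant grown at 25 °C; 0% = DMSO wells with yeast and 100% = wells holding no yeast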
# tim23-1 inh – inhibits growth of tim23-1 mutant yeast; inhibition, % at 20 µM; actives 1.3% (n = 330,000); S. cerevisiae tim23-1 growth, BacTiter-Glo luminescence, 24 h;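 active = growth inhibition of the mutant yeast at or above 50%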;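 note: temperature-sensitive mutant grown at 25 °C; plate controls were DMSO-treated mutant yeast for no effect and medium wells lacking yeast for full effect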
# SKKanGAS inh – inhibitors of SKKanGAS S. pyogenes growth in kanamycin (SK-promoter or general growth effect) | inhibition, % at 7.5 µM | actives 1.3% (n = 300,000) | BacTiter-Glo, 6 h;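 active = mean replicate score, as percent of positive control median, at least 50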;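 note: strain carries kanamycin resistance gene driven by streptokinase promoter and grows in 40 µg/ml kanamycin; loss of luminescence reflects streptokinase promoter inhibition or plain growth inhibition; 0% = median of DMSO wells and 100% = positive control at its reference dose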
# tim10-1 conf – confirmation of tim10-1 mutant yeast growth inhibitors; shares compounds with tim10-1 inh; S. cerevisiae tim10-1 ts strain growth, BacTiter-Glo, 24 h; inhibition, % at 20 µM; actives 56% (n = 7,400);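 active = inhibition of yeast growth at or above a set limit in either of two repeat tests at 20 µM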;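 note: tim10-1 mutant grown at permissive 25 °C to find synthetic lethal compounds; 0% = DMSO yeast wells and 100% = medium wells without yeast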
# The depositor's hits bear a star; x = no result shown. A selection: hits, their analogues and other compounds. The true share with any hit is near 4.6%.
SMILES,TIM10 inh,NLRP3 yeast inh,PfHsp90 yeast 2,tim10-1 inh,tim23-1 inh,SKKanGAS inh,tim10-1 conf
CNC(=S)N1N=C(c2cccs2)CC1c1ccc(F)cc1 (centres undefined),13,-11,-28,43*,35,0,18
O=C(NCc1ccc2c(c1)OCO2)c1nc(S(=O)(=O)Cc2ccccc2)ncc1Cl,39,13,2,55*,43,-3,26
CCOC(=O)c1c2c(n(C)c1COC)C(=O)C(=O)c1ccc(Br)cc1-2,6,12,x,48*,41,88*,13
Cc1cc(O)c(C(=O)/C=C/c2ccccc2Br)c(=O)o1,23,18,11,46*,35,33,11
O=C(O)c1cc(-c2ccc(Cl)c(Cl)c2)n(-c2ccc(F)cc2)n1,12,-2,2,0,21,-13,x
Cc1cc(Nc2ccccc2)c2c([N+](=O)[O-])c(C)cc(C)c2n1,32,11,x,41*,45,19,27
CN(C)/C=C/C(=O)c1ccc2noc(-c3ccc(F)cc3)c2c1,9,8,59,42*,31,12,13
Cn1cc(S(=O)(=O)NC2CCCCC2)c(=O)n(C)c1=O,-13,7,x,-18,-2,-9,x
O=C(/C=C/c1ccc(F)cc1)N1CCN(c2ncccn2)CC1,-19,-22,38,-13,-1,1,x
O=C(c1ccc(F)cc1F)N1CCN(S(=O)(=O)c2ccc3c(c2)OCCO3)CC1,18,18,x,23,42,x,x
Cc1cc(/C=C2\Sc3ccccc3N2C)cc(C)[n+]1CC1CCCO1 (centres undefined),20,11,-40,57*,23,x,26
CCOc1cccc(C2/C(=C(/O)c3ccc4c(c3)CC(C)O4)C(=O)C(=O)N2Cc2cccnc2)c1 (centres undefined),-11,12,11,2,11,-2,x
CC(NC(=O)c1cccc(Cl)c1)C1CC2CCC1C2 (centres undefined),19,4,-18,45*,38,3,35*
[O-][n+]1cccc2c(Br)cc(Br)c(O)c21,40,28,107*,49*,40,76*,23
CC(=O)c1sc(N/N=C2\CC3CC2C(C)C3(C)C)nc1C (centres undefined),18,15,16,45*,20,9,28
O=C(C[C@H]1C[C@H](C(=O)N2CCOCC2)[C@@]2(CCC3CCCC3)c3[nH]c4cc(-c5ccco5)ccc4c3CCN2C1=O)NCCc1ccccn1,-4,x,-13,29,35,x,x
C=CCC1(CC=C)CCCN1C(=O)c1cc(COc2cccc(OC)c2)on1,-3,12,-5,13,16,0,x
O=C(NCc1ccco1)c1cc2ccc(O)cc2oc1=O,34,1,x,55*,44,60*,46*
CCNC(=S)NNC(=O)c1cc(-c2cccnc2)nc2ccccc12,34,10,x,55*,45,20,41*
CCCCN(C)Cc1c(O)ccc2c(=O)c(-c3ccccc3OC)coc12,6,7,-5,-2,3,0,x
CCC(C)(C)C1CCC2(CC1)NC(=O)N(CC(=O)N1CCN(S(=O)(=O)c3cc(C)ccc3C)CC1)C2=O (centres undefined),4,26,2,9,10,6,x
CC(C)(Oc1ccc(Cl)cc1)C(=O)O/N=C(\N)c1ccncc1,5,31,1,47*,3,2,3
Cc1ccccc1Nc1nc(-c2cccnc2)nc2ccccc12,-13,21,3,43*,45,6,19
COc1ccc(CNc2nc(Cl)c(C#N)s2)cc1,18,24,-4,39,35,-2,x
COc1cc(SC#N)ccc1N=Cc1c(C)[nH]n(-c2ccc(Cl)cc2)c1=O,33,25,-36,42*,34,-1,26
